Bioassay records as filed in PubChem.
This is a sample that favours compounds with a hit; in the whole collection about 8% have one here.
LASV entry inh: blocks Lassa virus binding or cell entry; 4.1% of 18,000 active; Potency, µM (highest dose often 49.2 µM), for the others: at the highest dose activity change, negative = inhibition, actives largely listed as inhibitors; Lassa virus pseudotyped entry inhibition, cell-based qHTS
MARV entry inh: Marburg virus entry inhibition. Marburg virus pseudotype entry/binding inhibition, cell-based. Potency, µM (highest dose often 49.2 µM), without a hit: top-dose activity change, negative = inhibition, most hits filed as inhibitors. 6.5% of 18,000 active
Numbers without * were called inactive; ? = inconclusive; . = not tested or not shown; ! = not confirmed by another sample; [ ] = remark or other dose. Calls come from the whole dose curve; tested in HEK293 cells. % is set by controls: 0 for no effect and ±100 for the full control effect; potency is the fitted concentration of half-maximal effect.

SMILES	LASV entry inh	MARV entry inh
Fc1ccc([C@H]2CCNC[C@H]2COc2ccc3c(c2)OCO3)cc1	?	11µM*
C#CCN1C(=O)CC[C@@]23C1=NC(C(=O)OC)=C(C(=O)OC)[C@@H]2N(Cc1ccccc1)c1ccccc13	-23%[8.59 µM]	-20%[8.59 µM]
COC(=O)c1c(OCc2cccnc2)cc(=O)n2c1CCN(Cc1cc3c(cc1Cl)OCO3)CC2	-20%	-19%
C/C=C/c1ccc(O)c(OC)c1	-5%	7%
CC12C(=O)OC(=O)C1(C)C1CCC2O1 (configuration not stated)	2.8µM*	3.5µM*
O=C(Nc1ccc(Br)cc1)c1cc(Br)c(Br)s1	?	-21%
COC(=O)N[C@H](CC(C)=O)c1ccc(F)cc1	1%[8.59 µM]	36%[8.59 µM]
Fc1cccc(COc2ccc(Nc3ncnc4sc(-c5ccco5)cc34)cc2Cl)c1	-15%	?
CCc1ccc(S(=O)(=O)O)cc1	-8%	-3%
CCN1C(=O)NC(CCc2ccccc2)C(C(=O)OC)=C1C (configuration not stated)	-2%[8.59 µM]	17%[8.59 µM]
C[C@H]1CN(c2ccccc2)C(=O)[C@H]1CC(=O)Nc1ccccc1	13%	24%
CCCCCCCCN=C(N)c1ccc(C(=O)OCC2CCCCC2)cc1	13µM*	2.8µM*
Cc1ccccc1CN1CCSCCS1(=O)=O	-7%	?
O=C(Nc1cc(C(F)(F)F)cc(C(F)(F)F)c1)c1cc(Cl)ccc1O	1.1µM*	1µM*
O=C1[C@H]2[C@@H]3[C@@H](O)[C@H](O)CC(=NOCc4ccccc4)[C@@H]3CC[C@H]2C(=O)N1C1CCCCC1	.	-14%[8.59 µM]
CCCCC(F)(F)[C@@]1(O)CC[C@H]2[C@@H](CC(=O)[C@@H]2CCCCCCC(=O)O)O1	-16%	3%
COC(=O)CC=C1c2ccccc2[C@@H](O)[C@@H]1C	-17%[8.59 µM]	52%[8.59 µM]
CC1(C)CCC2=C(O1)c1ccccc1C(=O)C2=O	7.1µM*	11µM*
C[C@H]1CC[C@H]2C(=O)NC[C@H](O)CN2[C@H]1c1ccc(Br)cc1	11%[8.59 µM]	-10%[8.59 µM]
COC(=O)C1C[C@@]23C(=NN=C(SC)C2N(C)c2ccc(OC)cc23)N1C(C)=O (some centres not stated)	.	-33%[8.59 µM]
CCC(=O)O[C@]1(C(=O)CCl)[C@@H](C)C[C@H]2[C@@H]3CCC4=CC(=O)C=C[C@]4(C)[C@@]3(F)[C@@H](O)C[C@@]21C	-26%	?
CN1CCCC[C@@H]1CCN1c2ccccc2Sc2ccc(S(C)=O)cc21 (some centres not stated)	0%[17.8 µM]	?
COCCOC(=O)C1=C(C)NC(C)=C(C(=O)OC/C=C/c2ccccc2)C1c1cccc([N+](=O)[O-])c1 (configuration not stated)	13µM*	6.3µM*
COC(=O)N[C@H](C(C(=O)OC)=C(C)NCc1ccccc1)c1ccc(Cl)cc1	27%[8.59 µM]	-17%[8.59 µM]
Cc1cnc(SCc2ccccn2)nc1C1CCCN(C(=O)c2ccc3c(c2)OCO3)C1 (configuration not stated)	-15%	-1%
SMILES	LASV entry inh	MARV entry inh
COC(=O)N[C@@H](C=Cc1ccco1)[C@]1(C(=O)OC)CCCC1=O	5%[8.59 µM]	3%[8.59 µM]
O=C1CCCC=C1C(O)CCOCc1ccccc1 (configuration not stated)	16%[8.59 µM]	7%[8.59 µM]
Cc1cc(C)c(N(Cc2ccccc2)S(=O)(=O)c2ccc(OCCNC(=O)c3cc4ccccc4o3)cc2)c(C(=O)NO)c1	13µM*	5µM*
CCn1c(-c2nonc2N)nc2c(C#CCN)ncc(OCCCN)c21	15%	?
CCN(CC)C(C)CN1c2ccccc2Sc2ccccc21 (configuration not stated)	14µM*	1.6µM*
COc1ccc(COC(=O)NN=C2C[C@@H](O)[C@@H](O)[C@@H]3[C@H]4C(=O)N(Cc5ccccc5)C(=O)[C@@H]4CC[C@@H]23)cc1	?	-25%[8.59 µM]
O=S1(=O)CCSCCN1Cc1ccc(Cl)cc1	-16%	22%
OC[C@H]1O[C@H](C#Cc2ccccc2)C=C[C@@H]1O	0%[8.59 µM]	2%[8.59 µM]
CN(CCc1ccc(Cl)c(Cl)c1)C[C@@H](O)COc1ccc(NS(C)(=O)=O)cc1	-21%	14µM*
NC(=NCc1ccccc1)NC(=O)c1nc(Cl)c(N)nc1N	?	25µM*!
CC(C)C[C@H]1C(=O)N2CCC[C@H]2[C@]2(O)O[C@](NC(=O)[C@@H]3C=C4c5cccc6[nH]c(Br)c(c56)C[C@H]4N(C)C3)(C(C)C)C(=O)N12	25µM*!	?
COc1ccc2c(c1)[C@H](C=Cc1ccccc1)[C@@H]([C@H](O)CO)O2	-6%[8.59 µM]	17%[8.59 µM]
COC(=O)CC1OC1[C@H](C)[C@@H](OC)C(C)C (some centres not stated)	.	-15%[8.59 µM]
O=C(OCCN1CCCCC1)C(O)(c1ccccc1)c1ccccc1	-17%	-14%
CCCCN1CCC[C@H]1CNC(=O)c1cc(C#N)c2ccccc2c1OC	?	10µM*
COc1ccc(C2CC(=O)c3ccc(OC)cc3O2)cc1 (configuration not stated)	2%	-5%
COc1cccc(COc2cc(-n3cnc4ccccc43)sc2C(N)=O)c1	?	13µM*
C=CCCCC=C(C)[C@H](OCc1ccc(OC)cc1)[C@H](CCC=C(C)C(N)=O)OC	-17%[8.59 µM]	10%[8.59 µM]
CC(C)(C)[Si](C)(C)OCCC[C@@H]1C[C@H]2C=CCOP(=O)(O1)O2	-2%	14%
N#Cc1ccc2c(c1)C[C@]1(c3ccsc3)OC3=C(C(=O)OC4(CCCCC4)C3)[C@H]2O1	-4%[8.59 µM]	?
C[C@@H]1CNCCN1S(=O)(=O)c1cccc2cnccc12	5%	-25%
COC(=O)C1=C(C#N)NC(C)=C(C(=O)OC(C)C)C1c1cccc([N+](=O)[O-])c1 (configuration not stated)	-25%	?
C=C1CN2C(=NC(c3ccccc3)C(C(=O)OC)=C2C)O1 (configuration not stated)	-4%[8.59 µM]	0%[8.59 µM]
CCCC[C@@H](C)/C=C(C)/C=C(\C)C(=O)NC1=C[C@@](O)(/C=C/C=C/C=C/C(=O)NC2=C(O)CCC2=O)[C@@H]2O[C@@H]2C1=O	16µM*	5.6µM*
COc1cccc2c1[C@H](C=Cc1ccccc1)[C@@H]([C@H](O)COC(C)=O)OC2	10%[8.59 µM]	16%[8.59 µM]
FC(F)(F)c1cc(NC(=S)NC(c2ccccc2)c2ccccc2)cc(C(F)(F)F)c1	-44%	?
N#C/C(=C\c1ccc(O)c(O)c1)C(=O)NCCCNC(=O)/C(C#N)=C/c1ccc(O)c(O)c1	-21%	-31%
O=S(=O)(O)c1ccc(Nc2ncnc3c2ncn3[C@@H]2O[C@H](CO)[C@@H](O)[C@H]2O)cc1	-13%	17%
CCc1cc2c(nc1CC)CCN(CCC(C)=NOC[C@@H](C)[C@H](OCc1ccccc1)C(C)C)C2	-5%[8.59 µM]	-17%[8.59 µM]
CC[C@H]1C[C@@H]2C[C@H]3c4[nH]c5ccc(OC)cc5c4CCN(C2)[C@@H]13	-11%	28µM*
